# JMJD2C inh: blocks human GASC-1 demethylase activity. actives 0.069% (n = 330,000). GST-JMJD2C(1-420) H3K9me3 demethylation, DELFIA europium. Q9H3R0. inhibition, % at 2.35 µM;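 active = more than half of a compound's replicate wells show inhibition beyond 50%, single wells judged on their own value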;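 note: signal counts dimethyl H3K9 product captured on neutravidin plate; 0% = median of DMSO wells and 100% = 0.3 times that DMSO median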
# PolyA inh: inhibitors of polyadenylation in S. cerevisiae. activity score, % at 12 µM. AID 1875. S. cerevisiae SKY197-pL101 polyadenylation reporter, beta-gal luminescence; efflux-impaired pdr1/pdr3 knockout yeast; score 100 = 6 SD above DMSO. actives 0.02% (n = 300,000);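 active = lowest replicate activity score at least 50, where 100 means six control SD above control mean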;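 note: yeast exposed to compound for 9 h at 30 °C; higher score means more reporter readthrough which indicates perturbed polyadenylation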
# PKA-R2B act: activates the human PKA-R2B holoenzyme complex; actives 0.079% (n = 340,000); P22694+P31323; PKA-R2B holoenzyme dissociation, Cy5-IP20 fluorescence polarization; R2B truncated from residue 108, S112A mutant; 0% DMSO only, 100% 113 µM cGMP; activation, % at 11.4 µM;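 active = activation above a cutoff set at the mean over all compounds plus 3 SD, cut at about 18% in these data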;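 note: higher means more holoenzyme dissociation and a rise in polarization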
# Target sequence (P31323 whole entry, looked up, other chains not shown, the tested form may be a part): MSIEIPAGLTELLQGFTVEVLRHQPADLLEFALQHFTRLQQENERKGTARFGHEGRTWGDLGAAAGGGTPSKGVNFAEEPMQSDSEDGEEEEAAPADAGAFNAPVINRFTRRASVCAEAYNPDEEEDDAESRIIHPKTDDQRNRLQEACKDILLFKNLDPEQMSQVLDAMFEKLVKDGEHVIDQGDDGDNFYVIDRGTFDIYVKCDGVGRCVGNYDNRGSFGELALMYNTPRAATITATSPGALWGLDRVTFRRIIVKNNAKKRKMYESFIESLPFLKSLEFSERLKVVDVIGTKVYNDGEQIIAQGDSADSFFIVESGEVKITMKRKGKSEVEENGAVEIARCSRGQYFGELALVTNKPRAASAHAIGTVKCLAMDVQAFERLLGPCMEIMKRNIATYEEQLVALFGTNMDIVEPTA
# V-ATPase pHluor: yeast V-ATPase proton transport regulation by pHLuorin. response, % at 10 µM. AID 504577. S. cerevisiae, pHLuorin cytosolic pH fluorescence. actives 0.37% (n = 350,000); in the data active = response mostly above about 7.3%, no sharp cut-off; inactive = mostly below about 5.4%; note: actives read high
# PKA-R1A activ: activators of PKA-R1A complex; P00514+P68181; PKA-R1A dissociation, Cy5-IP20 fluorescence polarization; scaled: DMSO 0%, 113 µM cGMP 100%; activation, % at 11.4 µM; actives 0.083% (n = 340,000); AID 504707;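 active = percent activation above the mean of all tested compounds plus 3 SD, cut at about 19% in these data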;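 note: higher means more PKAc released from R1A so a rise in polarization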
# CR mimetic SO: lowers age-related superoxide in aged yeast cells | S. cerevisiae aged cells, superoxide DHE fluorescence; hits give low values | superoxide response (% of plate mean), % at 10 µM | actives 0.18% (n = 330,000);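 active = superoxide response under a set limit, about three screen SD below normal, cut at about 65% in these data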;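 note: yeast aged for seven days with compound at 30 °C before DHE staining; 100% = average MFI of all compound-treated wells on the plate with controls excluded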
# Superoxide pick: confirmation of caloric restriction mimetics inhibiting yeast age-related superoxide | shares compounds with CR mimetic SO | S. cerevisiae aging, superoxide DHE fluorescence; hits give low values | superoxide response (% of plate), % at 10 µM | actives 1% (n = 850) | AID 434994;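 active = superoxide signal below 65% of the plate average of sample wells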;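 note: cells aged with compound for 7 days at 30 degrees C before staining; 100% equals mean DHE fluorescence of all compound wells on the plate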
# DHE counter: DHE fluorescence interference, counter-screen artifact; shares compounds with CR mimetic SO; S. cerevisiae BY4741, flow cytometry; hits give low values; fluorescence response, % at 10 µM; 850 tested, under 10 active;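 active = fluorescence response below 15%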;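 note: percent of the mean fluorescence averaged over all compound wells on the plate; lower means stronger quenching of DHE signal or ROS scavenging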
# VATPase regulator: yeast V-ATPase proton transport regulation | shares compounds with V-ATPase pHluor | S. cerevisiae pHLuorin cytosolic pH | response, % at 10 µM | actives 2% (n = 980) | AID 602197; in the data active = response above about 24%;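 note: plate controls were vehicle wells for no effect and positive control wells for full effect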
# Numbers without * were called inactive; · = no result shown. Most compounds without a hit are left out; they make up all but 0.78% or so of the library.
SMILES,JMJD2C inh,PolyA inh,PKA-R2B act,V-ATPase pHluor,PKA-R1A activ,CR mimetic SO,Superoxide pick,DHE counter,others
O=C(Nc1cccc(S(=O)(=O)N2CCCCC2)c1)C1CCCN1S(=O)(=O)c1ccccc1F (stereo not given),15.4,·,6.8,-4.8,6.7,95.9,·,·,
CCc1nc(NC(C)(C)C)c2cnn(-c3ccccc3)c2n1,4.8,-6.3,-10.6,1.2,-8.3,94.6,100.7,96.6,
COc1cccc(/C=N/NC(=O)c2[nH]c(C)c(C(=O)N/N=C/c3cccc(OC)c3O)c2C)c1O,0.9,21.3,-7.7,-2.9,-3.7,63.1*,88.1,94.3,
O=C(COC(=O)/C=C/c1ccc(C(F)(F)F)cc1)NCC1CCCCC1,-3.4,-9.9,-3.4,-0.7,-5.6,109.0,·,·,
Cc1c(OCC(=O)NCC(O)c2ccccc2)ccc2c(-c3ccccc3)cc(=O)oc12 (stereo not given),1.6,0.7,-6.4,-0.6,-11.1,102.0,·,·,
Cc1cccn2c(=O)c3cc(C(=O)NCc4ccco4)c(=N)n(C(C)C)c3nc12,7.9,-6.3,7.7,0.2,-2.1,63.6*,100.2,113.3,
O=C(NCC(c1cccs1)N1CCOCC1)c1cc([N+](=O)[O-])cc([N+](=O)[O-])c1 (stereo not given),-4.0,3.7,-12.3,-4.6,-13.5,91.8,·,·,
Cc1cc(C)c(OCC(=O)OCC(=O)NC2CCCCCCC2)c(C)c1,-6.6,-1.2,-7.7,-1.9,-0.3,91.3,·,·,
C=CCn1c(SCC(=O)Nc2ccc3c(c2)OCCO3)nnc1-c1ccco1,-9.9,11.9,3.9,2.0,4.4,92.3,103.7,101.6,
CSCCC(NC(=O)C1CCC(C)CC1)C(=O)NCCN1CCOCC1 (stereo not given),-3.6,11.5,-7.4,0.2,4.3,58.0*,97.6,97.3,
COC(=O)c1ccc(Nc2nnc(-c3ccc(C)c(S(=O)(=O)NCC4CCCO4)c3)c3ccccc23)cc1 (stereo not given),-8.1,-6.0,-4.8,-1.0,-5.8,95.2,87.2,92.1,
O=C(Cn1nc(-c2ccccc2)c2ccccc2c1=O)NCCO,13.7,-6.4,4.2,-1.6,-11.3,109.3,·,·,
COc1ccc(OCCNC(=O)c2ccccc2Cl)cc1,7.1,-5.7,9.7,2.3,2.3,64.2*,95.9,93.5,
O=C(c1cccc(S(=O)(=O)N2CCOCC2)c1)N1CCN(c2ccccc2)CC1,-17.2,·,-1.4,0.1,-8.7,93.1,·,·,
CCn1c(SCC(=O)Nc2ccc(C(=O)OC)cc2)nnc1-c1cccs1,2.7,·,4.9,-6.0,5.8,88.7,105.2,100.7,
CCC(C)(C)c1ccc(OCCCC[n+]2ccc(C)cc2)c(C(C)(C)CC)c1,-27.6,-52.5,·,·,·,61.2*,100.1,96.1,
O=C(NCCCc1ccccc1)c1ccc(-n2cncn2)c([N+](=O)[O-])c1,1.0,33.8,4.9,0.7,6.3,107.5,·,·,
CCOC(=O)CSc1nnc(-c2ccccc2)o1,11.8,14.0,-0.2,1.8,-5.2,98.6,114.2,125.3,VATPase regulator=-3.2
Cc1ccccc1NC(=O)CSc1nnc2ccc(-c3ccncc3)nn12,14.9,-6.7,-2.4,0.1,1.1,104.8,·,·,
CCOC(=O)c1c(C)[nH]c(C(C)=NNC(=O)Cn2nc(C)cc2C)c1C,3.0,·,-3.8,0.6,-4.0,91.0,·,·,
O=C(CN1CCN(c2ccccn2)CC1)Nc1cc(C(F)(F)F)ccc1Cl,7.8,6.7,-1.0,-0.1,0.3,96.5,107.0,132.8,
COC(=O)c1ccc(NC(=O)CSc2ccc(-c3ccccn3)nn2)cc1,-10.7,3.9,11.6,-2.3,-1.7,102.4,81.8,98.2,
Cc1ccc(CNC(=O)CO/N=C/c2ccc(C(C)(C)C)cc2)cc1,2.8,-13.7,-2.8,-1.9,1.6,110.2,·,·,
O=C(NCCCNC(=O)c1ccc(F)cc1)c1ccc(F)cc1,-4.8,21.0,1.1,4.5,-0.8,102.9,·,·,VATPase regulator=0.8

# Assay outcomes: PubChem BioAssay, several laboratories
